This note sets out measurements from PubChem BioAssay AID463190 (Sanford-Burnham Center for Chemical Genomics, 2010).

SMILES strings stand for the structures. Screen size: about 330,000 compounds; about 7,300 (2.2%) were called active.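 How the source made its calls: active means inhibition of at least 40%; inactive means the rest.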 Only a selection was taken, and actives are over-represented in it overall.

The assay is described as follows: growth inhibition of tim10-1 ts yeast – luminescence, uHTS, primary screen (AID 463190).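 Further: mutant grown at 25 °C; 0% = DMSO wells with yeast and 100% = wells holding no yeast.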 Conditions: S. cerevisiae tim10-1 ts strain growth, BacTiter-Glo, 24 h; at 20 µM; stronger effect = higher value.
Turning to `Cc1ccccc1C1=N/C(=C/c2cccnc2)C(=O)O1`, the inhibition (commonly the change of the read-out against control, counted positive when it falls) was 31.3% (inactive).

For the molecule `COc1ccc(C)cc1Nc1nc(C)nc2c1oc1ccccc12`, the inhibition was 40.7% (active).

Take `O=C1NC(Nc2nc3ccccc3s2)(C(F)(F)F)C(=O)N1C1CCCCC1` (configuration not stated): the inhibition is 55.7% (active).

Turning to `COc1ccc(OC)c(/C(C)=N\NC(=O)c2cc3cc(Cl)ccc3n2C)c1`, the inhibition was 14.6% (inactive).

In the case of `N#CC(C(N)=O)=C1CCC2(CC1)OCCCCO2`, the inhibition is 17.1% (inactive).

In the case of `O=C(Nc1ccccc1N1CCOCC1)c1ccncc1`, the inhibition is -6.96% (inactive).

For `CCc1ccc(C(CNc2nc(C(F)(F)F)nc3ccccc23)N(C)C)cc1` (configuration not stated), the inhibition is 29.3% (inactive).

Regarding `Cc1oc2c(c1C(=O)N1CCOCC1)C(=O)c1ccccc1C2=O`, the inhibition is 58.7% (active).

In the case of `Cc1nc2ccc(C(=O)N/N=C/c3ccc(O)cc3)cc2[nH]1`, the inhibition is 0.009% (inactive).

With `CN(C)CCCN(C(=O)c1ccc(S(=O)(=O)N2CCCCCC2)cc1)c1nc2cc3c(cc2s1)OCCO3`, the inhibition was 27.4% (inactive).

Turning to `CNC(=O)/C(C#N)=C/c1c(F)cccc1Cl`, the inhibition was 55.4% (active).

Regarding `CCC(=O)Nc1nnc(S(=O)(=O)N(CC(C)C)c2ccccc2)s1`, the inhibition is -0.846% (inactive).

As for `Cc1ccc(C)c(N2CCN(C(=O)CCc3nc4ccccc4[nH]3)CC2)c1`, the inhibition was 22.3% (inactive).

For the molecule `Cc1cc(C)n(CCNCc2c(C(=O)N3C[C@@H](C)O[C@@H](C)C3)nc3ccc(Cl)cn23)n1`, the inhibition was 5.77% (inactive).

Turning to `O=C(/C=C/c1c(F)cccc1Cl)Nc1nn[nH]n1`, the inhibition is 10.7% (inactive).

Consider `O=C(CSc1nnc(-c2cccs2)n1Cc1ccco1)c1ccc2c(c1)OCO2`, for which the inhibition is -3.98% (inactive).

Take `CCOC(=O)c1c(-c2ccccc2)oc2cc(Br)c(O)cc12`: the inhibition was 48.2% (active).

On to `Cc1occc(=O)c1OCc1ccc(F)cc1`, for which the inhibition is 1.21% (inactive).

With `Cc1cc(C)cc(NC(=O)CCN2C(=O)c3ccccc3C2=O)c1`, the inhibition is 15.2% (inactive).

With `COc1ccc(CNC(=O)C[C@H]2C[C@H](C(=O)N3CCOCC3)[C@@]3(CCC4CCCC4)c4[nH]c5ccc(Cl)cc5c4CCN3C2=O)cc1OC`, the inhibition is 17% (inactive).

With `O=C(Nc1nnc(CCN2CCCCC2)s1)c1cccc(Cl)c1`, the inhibition is -12.8% (inactive).

Regarding `Cc1ccc(S(=O)(=O)NCC(=O)N2CCOCCOCCOCCOCC2)cc1`, the inhibition is 3.97% (inactive).

Consider `CCc1nc2nc(C)c(NS(=O)(=O)c3ccc4c(c3)CCCC4)c(=O)n2[nH]1`, for which the inhibition was -10.4% (inactive).

On to `COc1cc2sc(C)nc2cc1C`, for which the inhibition was 13.3% (inactive).

Consider `CCOc1ccc(NC(=O)C2CC(=O)N=C(N)S2)cc1` (configuration not stated), for which the inhibition is 3.69% (inactive).

With `Cc1ccc2c(c1)c1ncn(CCC3=CCCCC3)c(=O)c1n2C`, the inhibition was 22.5% (inactive).

With `COc1ccc(Nc2nc(N)nc(CSC(=S)N3CCC(C)CC3)n2)cc1`, the inhibition was 46.2% (active).
